High-throughput results as filed in PubChem.
A selection: hits, their analogues and other compounds. The true share with any hit is near 8.9%.
D3 ag: D3 dopamine receptor (human) agonism; D3R DiscoveRx beta-arrestin cells, luminescence, 90 min; max activation, %; hit rate 0.58% among 410,000; in the data active = max activation above about 30%; note: 0% is about no effect
Target sequence (P35462 whole entry, looked up): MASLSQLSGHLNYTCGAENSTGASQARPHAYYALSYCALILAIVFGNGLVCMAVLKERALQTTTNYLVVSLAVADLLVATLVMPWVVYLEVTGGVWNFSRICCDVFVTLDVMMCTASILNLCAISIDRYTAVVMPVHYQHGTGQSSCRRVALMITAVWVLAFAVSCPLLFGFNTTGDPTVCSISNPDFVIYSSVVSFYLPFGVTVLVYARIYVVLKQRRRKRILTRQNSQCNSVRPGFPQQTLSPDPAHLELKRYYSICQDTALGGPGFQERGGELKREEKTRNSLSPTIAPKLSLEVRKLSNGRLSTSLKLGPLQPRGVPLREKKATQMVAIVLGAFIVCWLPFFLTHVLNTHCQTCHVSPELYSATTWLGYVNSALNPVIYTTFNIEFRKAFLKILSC
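Cells at 1500/well, incubated overnight, then treated with pinned compounds (dopamine as control) for 90 min at 37 degrees C. DiscoveRx reagent added for 30 - 60 minutes at room temperature; luminescence read.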
KB-3-1 tox: kills parental KB-3-1 adenocarcinoma cells; KB-3-1 viability, CellTiter-Glo ATP luminescence, 72 h; Potency, µM (top dose mostly 46.1 µM), actives largely listed as cytotoxic; hit rate 1.4% among 400,000; AID 1347075; note: potency is the fitted concentration of half-maximal effect; % is set by controls: 0 for no effect and ±100 for the full control effect; nearly all actives have a fitted effect of over 60% in size
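Using CellTiter-Glo luminescence, growth of non-resistant KB-3-1 adenocarcinoma cells is assessed 72 h after pin-tool compound addition at 37 °C. Normalized responses across the concentration series yield fitted curves.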
SW480 rerep: DNA re-replication induction in SW480 cells. hit rate 1.8% among 340,000. SW480 DNA re-replication, Hoechst DNA content imaging, 48 h. Potency, µM (highest dose often 46.1 µM), for the others: top-dose re-replication activation, actives largely listed as activators. AID 624297; note: potency is the fitted concentration of half-maximal effect; % of control where 0% means no effect; nearly all actives have a fitted effect of over 55% in size
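Readout is total intensity of Hoechst-stained nuclei, excited at 405 nm and collected at 500-530 nm. Compound treatment lasted 48 hr at 37 C in 5% CO2 before staining.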
KB-V1 cytotox: kills drug-selected multidrug resistant KB-V1 cells | KB-V1 MDR cells viability, CellTiter-Glo, 72 h | Potency, µM (series often up to 46.1 µM), hits mostly cytotoxic | hit rate 3.4% among 400,000; note: potency is the fitted concentration of half-maximal effect; % is set by controls: 0 for no effect and ±100 for the full control effect; nearly all actives have a fitted effect of over 60% in size
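Drug-selected KB-V1 cells, grown in DMEM lacking phenol red with 10% FBS, receive compound titrations; after three days at 37 degrees C, surviving cell ATP is quantified by CellTiter-Glo luminescence and responses normalized and curve-fitted.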
DRD3 antagonist: blocks the human D3 dopamine receptor | D3R cells, DiscoveRx beta-arrestin luminescence, antagonist mode; active compounds read low | max response, negative = inhibition, % | hit rate 2.5% among 360,000; in the data active = max response below about -50%; inconclusive = no clear call, values can overlap the other calls; note: % is set by controls: 0 for no effect and ±100 for the full control effect
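Cells plated overnight at 1500 cells/well, then exposed to library compounds with dopamine controls for 90 minutes at 37 degrees C. DiscoveRx reagent added for 30–60 minutes at room temperature; luminescence read, quantitative HTS format.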
MCF10A rereplic: induces DNA re-replication in MCF 10a normal breast cells; hit rate 2.9% among 350,000; Potency, µM (doses to about 46.1 µM), for the others: at the top dose activity, positive = re-replication, actives largely listed as activators; MCF 10A DNA re-replication, Hoechst nuclear intensity, 48 h; note: potency is the fitted concentration of half-maximal effect; % of control where 0% means no effect; nearly all actives have a fitted effect of over 50% in size
* marks the source's active call; other numbers are inactive results; i = inactive; ? = inconclusive; / = not tested or not shown; ! = a repeat was not active; [ ] = another dose, or the depositor's remark. Unless noted, calls come from the whole dose curve; as a rule, active = well fitted curve in the direction sought with a large enough effect; inconclusive = small, poorly fitted or top-dose-only effect, or another doubt; inactive = no such curve, though single readings can be large; an effect the other way counts as inactive or inconclusive.

SMILES	D3 ag	KB-3-1 tox	SW480 rerep	KB-V1 cytotox	DRD3 antagonist	MCF10A rereplic
CCOC(=O)c1c(NC(=O)c2ccc(S(=O)(=O)N(C)C)cc2)sc2c1CCN(C)C2	-16	/	/	/	/	/
COc1ccc(-c2nc(CCNC(=O)c3ccccc3)cs2)cc1OC	-11	/	/	/	/	/
COc1ccc2sc(N(CCCN(C)C)C(=O)c3ccc(S(=O)(=O)N4CCc5ccccc5C4)cc3)nc2c1	-6	?	30%	23µM*	-17	?
Cc1c(CNC(=O)c2nn3c(c2Cl)NC(c2ccccc2)CC3C(F)(F)F)cnn1C (centres undefined)	8	i	-13%	21µM*	8	-4%
CCOC(=O)Cn1c(=O)n(C2CCCCC2)c2nc(-c3c(F)cccc3Cl)nc(C(N)=O)c21	-8	?	/	18µM*	/	/
N#CC1=C(N)Oc2cc(O)c(C=Nc3ccccc3)cc2C1c1ccccc1 (centres undefined)	11	i	26%	i	55	4.1µM*
C=C1C(=O)C2=CC1CCC(=O)C1(C)CCC(OC(C)=O)C(C)(C)C1CC2O (centres undefined)	4	8.2µM*	2.1µM*	6.5µM*	-20	9.2µM*
Cc1ccc(CNc2nc(-c3ccco3)nn2C(=O)c2ccccc2[N+](=O)[O-])cc1	0	i	/	?	/	/
CCCCNc1nc(Oc2ccc(OCC(N)=O)nn2)nc(N2CCOCC2)n1	6	i	/	i	/	/
COc1ccc(-c2nn(-c3ccccc3)cc2C(=O)O)cc1OC	6	i	-3%	i	5	11%
Cc1cc(C)nc(NC2=NCC(=O)N2c2ccccc2)n1	-3	i	5%	i	32	20%
COc1cc(-n2c(N)c(C(=O)NCc3ccco3)c3nc4ccccc4nc32)cc(OC)c1OC	2	i	12µM*	i	84	9.2µM*
Cc1ccc2c(c1)C(=O)C(=O)N2CC(=O)Nc1ccccc1NC(=O)c1ccccn1	-20	?	18µM*	i	0	13µM*
CSc1ccc(C2c3c(oc4cc(C)cc(C)c4c3=O)C(=O)N2CCO)cc1 (centres undefined)	-2	i	/	i	/	/
O=C(CSc1cn(CCNC(=O)c2ccccc2F)c2ccccc12)Nc1ccc(F)cc1	6	i	/	i	/	/
Cc1ccc(C)c(NC(=S)NCC(c2ccccc2)N(C)C)c1 (centres undefined)	-39	i	3%	i	-60*	3%
O=C(COc1ccc(-c2nnco2)cc1)NCc1ccccc1Cl	0	i	-12%	i	-8	5%
CCC(C)c1ccc(OCCCCN2CCOCC2)cc1 (centres undefined)	-6	i	2%	i	-65*	28%
CCN1CCN(S(=O)(=O)c2ccc(Cl)c(C(=O)NCCc3ccccc3)c2)CC1	25	i	15µM*	i	17	5%
Cc1cccc(-c2cc(=O)c(C(=O)O)cn2-c2ccc(F)cc2F)c1	0	i	?	i	-79*	0%
CC(Oc1ccc(Br)cc1)C(=O)Nc1ccc(S(=O)(=O)NC2=NCCCCC2)cc1 (centres undefined)	-5	i	-2%	23µM*	0	-3%
Cn1nc(C(F)(F)F)c(-c2ccc(Br)cc2)c1NC(=O)Nc1ccc(F)cc1F	3	?	-1%	?	9	21µM*
CC1CCc2onc(C(=O)N3CCN(c4cccc(C(F)(F)F)c4)CC3)c2C1 (centres undefined)	-13	/	/	/	/	/
NC(c1csc(Nc2ccc(C(F)(F)F)cn2)n1)C1CCCCC1 (centres undefined)	-13	?	/	?	-53*	/
Cc1ccc2c(C(=O)CNC3=NCCS3)c(C)[nH]c2c1	/	i	/	?	/	/
SMILES	D3 ag	KB-3-1 tox	SW480 rerep	KB-V1 cytotox	DRD3 antagonist	MCF10A rereplic
Cc1c(NC(=O)c2ccccc2NS(=O)(=O)c2ccc(Br)cc2)c(=O)n(-c2ccccc2)n1C	-2	i	4%	23µM*	-23	13%
Cc1ccc(C(=O)NCCN2C3=NC[C@H](Cc4ccc(O)cc4)N3C[C@H]2Cc2ccc(O)cc2)cc1Br	-53	i	-56%[9.22 µM]	i	?	8%
CCCOc1ccc(C(=O)Nc2cc3c(cc2N2CCOCC2)n(C)c(=O)n3C)cc1	-7	i	/	?	/	/
CC(=O)c1nnn(-c2ccc(C)cc2Cl)c1C	15	/	/	/	/	/
CCCCC1CCC(c2ccc(C(N)=O)cc2)CC1 (centres undefined)	2	i	-7%	?	10	-6%
COc1cc(/C=C/c2ccc3ccccc3n2)cc(OC)c1OC	/	2.6µM*	/	?	/	/
CCc1nn(CC(=O)NCCCN2CCc3ccccc3C2)c(=O)c2cc3sccc3n12	-16	i	?	i	-112*	10%
COc1cccc(-c2cn3ncsc3n2)c1	-9	i	/	i	/	/
COc1ccc2c(c1)C(=O)N1[C@H]3c4cc(C)ccc4OC[C@@H]3[C@H](c3ccccc3)[C@]1(C)C(=O)N2	-12	?	?	?	?	15µM*
O=C(CN1CCN(Cc2ccccc2)CC1)Nc1cccc(C(F)(F)F)c1	-27	i	1%	16µM*	-14	13%
NS(=O)(=O)c1ccc(N2N=C(c3ccccc3)CC2c2ccc(Br)cc2)cc1 (centres undefined)	7	?	/	?	26	/
COc1ccc(-n2c(/C=C/c3cc(OC)c(OC)cc3OC)nc3cc4ccccc4cc3c2=O)cc1Cl	4	/	/	/	/	/
O=C(N/N=C/c1ccc(O)c(O)c1)c1cc(-c2ccccc2)nc2ccccc12	4	i	-1%	i	-6	14%
CCCCCCC(O)(c1ccc(OC)cc1)C(CN1CCOCC1)c1ccccc1 (centres undefined)	-11	18µM*	?	?	-17	?
CCCC(=O)N1c2ccccc2-c2nnc(SC)nc2OC1c1sccc1C (centres undefined)	2	i	/	i	/	/
CC1=CC(C)(C)Nc2ccc(OC(=O)CN3C(=O)c4cccc5cccc(c45)C3=O)cc21	5	i	?	i	14	15µM*
O=c1[nH]cnc2c([N+](=O)[O-])cccc12	-11	i	1%	i	-80*	-1%
COc1ccc(Oc2ccc(C(F)(F)F)cc2NC(=O)c2ccc(F)cc2)cc1	1	i	1%	i	6	-2%
CCOc1ccccc1Nc1sc(C(=O)c2ccc(Cl)cc2)c(N)c1C(=O)NCCc1ccccc1	8	i	/	i	/	/
COc1ccc(CCNc2nc3c(c(=O)n(C)c(=O)n3C)n2Cc2ccc(F)cc2)cc1OC	6	18µM*	/	2.1µM*	/	/
CSc1ncc2c(n1)-c1ccccc1N(Cc1ccccc1C)S2(=O)=O	3	i	/	i	/	/
